Assay outcomes deposited in PubChem BioAssay by National Center for Advancing Translational Sciences (NCATS).
MARV entry inh: qHTS for inhibitors of binding or entry into cells for Marburg Virus; actives 1.8% (n = 300,000); Marburg virus pseudotyped entry inhibition, cell reporter; Potency, µM (highest dose often 37.8 µM), without a hit: at the top dose activity change, negative = inhibition, actives largely listed as inhibitors; AID 540276, 2011; calls by dose curve; tested in HEK293 cells; also: potency is read from the fitted curve at half-maximal effect; % is scaled to controls: 0 for no effect and ±100 for the full control effect
Shiga inhibitor: A qHTS for Small Molecule Inhibitors of Shiga Toxin | Vero cells, Shiga toxin protein synthesis inhibition reporter | inhibition, % at 38.7 µM | actives 9.2% (n = 290,000) | AID 2315, 2010; in the data active = inhibition mostly above about 28%, no sharp cut-off; inactive = mostly below about 43%; also: 0% is about no effect
Cycloheximide cs: Cycloheximide Counterscreen for Small Molecule Inhibitors of Shiga Toxin; max response, %; actives 12% (n = 300,000); cell reporter, cycloheximide protein synthesis inhibition counterscreen; in the data active = max response mostly above about 13%, no sharp cut-off; inactive = mostly below about 14%; also: read at 38.3 µM for the half of the compounds with a filed dose; 0% is about no effect
Pf growth 96h: Primary qHTS for delayed death inhibitors of the malarial parasite plastid, 96 hour incubation; P. falciparum luciferase reporter growth, 96 h; Potency, µM (doses to about 28.7 µM), for inactives: top-dose activity change, negative = inhibition, usual class: inhibitors; actives 6.9% (n = 320,000); AID 504834, 2011; also: potency is read from the fitted curve at half-maximal effect; % is scaled to controls: 0 for no effect and ±100 for the full control effect
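P. falciparum expressing integrated firefly luciferase, in erythrocytes at 2% hematocrit, 0.05% parasitemia, incubated with compounds 96 h at 37 C, 5% CO2. Growth inhibition read as loss of luminescence; two-generation exposure targets delayed-death apicoplast inhibitors.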
Pf growth 48h: Primary qHTS for delayed death inhibitors of the malarial parasite plastid, 48 hour incubation. Potency, µM (highest dose often 28.7 µM), for inactives: at the top dose activity change, negative = inhibition, actives largely listed as inhibitors. AID 504832, 2011. P. falciparum luciferase growth in erythrocytes, 48 h. actives 5.9% (n = 310,000); also: potency is read from the fitted curve at half-maximal effect; % is scaled to controls: 0 for no effect and ±100 for the full control effect
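Luciferase-expressing parasites in RBCs, 2% Hct / 0.1% parasitemia final; RPMI 1640 + 0.5% Albumax; 37 C, 5% CO2, one generation; luminescence read-out, lower signal = inhibition.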
Lassa entry inh: qHTS for Inhibitors of binding or entry into cells for Lassa Virus; Lassa virus pseudotype entry inhibition, cell reporter; Potency, µM (titrated, usually from 37.9 µM), inactives show at the highest dose activity change, negative = inhibition, hits mostly inhibitors; actives 1.2% (n = 300,000); calls by dose curve; tested in HEK293 cells; also: potency is read from the fitted curve at half-maximal effect; % is scaled to controls: 0 for no effect and ±100 for the full control effect; nearly all actives have a fitted effect of over 50% in size
* = called active by the depositor; ? = inconclusive; nt = no result shown; [ ] = another dose, or the depositor's remark. The list is not random: actives were taken first. Their share in the collection is about 19%. Unless noted, calls follow the shape of the dose curve; as a rule, active = well fitted inhibition curve with a large enough effect; inconclusive = small, poorly fitted or top-dose-only effect, or another doubt; inactive = no such curve, though single readings can be large or run the other way.

SMILES	MARV entry inh	Shiga inhibitor	Cycloheximide cs	Pf growth 96h	Pf growth 48h	Lassa entry inh
CCc1ccc(-c2cc3c(=O)n(CC(=O)NCc4ccccc4F)ncn3n2)cc1	-1.3%[46.1 µM]	10.3	1.9	?	45.1%	35.1%[46.1 µM]
CC(NC(=O)c1sc2ccccc2c1Cl)C1CCCO1 (stereo not given)	6.6%	24.1	35.6*	78.1%	113.0%	-0.6%
Cc1ccnc(NC(=O)c2c(-c3ccccc3Cl)noc2C)c1	15.8%	64.2*	21.3*	50.3%	44.2%	7.0%
COc1ccc(/C=C/C(=O)Oc2cc(O)cc(O)c2)cc1	7.4%[46.1 µM]	35.1*	21.5*	?	?	5.8%[46.1 µM]
O=C(Cn1c(=O)n(-c2ccc(F)cc2)c(=O)c2sccc21)N1CCCC1	20.0%	-8.8	5.2	?	3.9%	-0.5%
CCOC(=O)N1CCC(NC(=O)c2cc3sccc3n2CC)CC1	-27.0%	8.3	-2.1	5.22µM*	15.3%	-3.3%
Cc1cc2cc(CN(Cc3ccc4c(c3)OCO4)Cc3nnnn3C3CCCC3)c(=O)[nH]c2cc1C	-3.6%	-11.5	-4.6	51.8%	?	-29.6%
CSc1nc(-c2ccccc2)[nH]c(=S)c1C(C)=O	-0.1%	-14.1	-2.7	9.28µM*	nt	8.1%
COc1cc(C(=O)OCC(=O)N2CCN(S(=O)(=O)c3ccc(C)cc3C)CC2)c([N+](=O)[O-])cc1OC	-5.0%	nt	nt	nt	nt	-6.7%
COc1cccc(NC(=O)N2CCN(C(=O)C(Cc3ccc(OC)c(OC)c3)NC(C)=O)CC2)c1 (stereo not given)	0.9%	2.9	-2.5	40.5%	-2.8%	4.0%
Cc1ccc(CNC(=O)CCn2cc(-c3ccc(C)cc3)nc2CCN)cc1	nt	nt	nt	?	11.7µM*	nt
COc1ccccc1CN1CCNC(=O)C1CC(=O)NCCCn1cccn1 (stereo not given)	20.3%[46.1 µM]	6.5	-2.0	10.8%	5.9%	-6.1%
CCOC(=O)CC(=O)CSc1nc2ccc(OC)cc2cc1C	1.8%[46.1 µM]	50.6*	20.6*	33.2%	?	?
O=C(NC1=NCCS1)c1ccc(Br)s1	-9.7%	57.2	40.0	174.0%	nt	-7.6%
Cc1cc(C)cc(NCc2cc(=O)oc3cc(-c4ccccc4)c(O)cc23)c1	?	-17.5	-1.3	2.33µM*	4.65µM*	-5.6%
O=C(NNC(=O)c1ccccc1F)c1ccc(-c2ccc(Cl)cc2)o1	?	nt	nt	18.5%	2.8%	-9.6%
Cc1cc(C(=O)N(NC(=O)C(C)C)c2ccccc2)cs1	7.9%[46.1 µM]	19.1	-1.3	8.28µM*	-12.3%	-15.6%[46.1 µM]
CCOC(=O)C1(Cc2ccccc2C(F)(F)F)CCN(C2CCCC2)CC1	7.94µM*	-7.3	-2.9	10.8%	1.3%	?
COc1ccccc1CN1COc2ccc3c(oc(=O)c4ccccc43)c2C1	?	nt	nt	nt	nt	-27.7%[46.1 µM]
COc1ccc(Cl)cc1NC(=O)c1nnn(CC(=O)Nc2ccc3c(c2)OCO3)c1N	nt	-10.8	-8.9	14.7µM*	29.2%	nt
CN1CCN(CCC(=O)N/N=C/c2cc3c(cc2[N+](=O)[O-])OCO3)CC1	4.2%	26.9	-1.3	4.4%	13.8%	-0.2%
COC(=O)c1c(NC(=O)C(=O)N2CCOCC2)sc2c1CCC2	nt	-2.6	13.8	13.1%	2.6%	nt
C=CCN(CC=C)C(=O)c1cccc(OC2CCN(S(=O)(=O)N(C)C)CC2)c1	-22.1%[46.1 µM]	-19.5	2.2	?	-8.9%	?
COCCNC(=O)c1ccc2c(Cl)c3c(nc2c1)CCC3	?	77.0*	45.9*	23.4%	109.6%	14.3%
NNC(=O)C(Cc1ccc(O)cc1)N1Cc2ccccc2C1=O (stereo not given)	nt	-1.3	-4.5	27.3%	-10.2%	nt
SMILES	MARV entry inh	Shiga inhibitor	Cycloheximide cs	Pf growth 96h	Pf growth 48h	Lassa entry inh
COc1cc2cc3c(N)c(C(=O)Nc4sc(C)c(C)c4C#N)sc3nc2cc1OC	12.5%	11.1	-1.6	11.7µM*	?	18.9%
CN1CCN(CCOc2ccc(Cc3ccccc3)cc2)CC1	?	-4.0	8.7	112.0%	-15.3%	19.5%[46.1 µM]
CCOC(=O)Cc1cc(=O)c2cc(C)ccc2[nH]1	nt	-7.6	-4.0	?	?	nt
CCOC(=O)c1cc(-c2ccncc2)nc2c1c(C)nn2-c1ccccn1	?	-10.7	13.4	13.1µM*	5.86µM*	?
O=c1c2ccccc2nc(/C=C/c2ccccc2)n1CCCO	0.3%	6.1	10.6	0.8%	?	nt
CCSc1nnc(NC(=O)c2ccc(Br)s2)s1	-0.4%	-27.3	10.4	0.9%	27.5%	2.1%
COc1ccc(NC(=O)CSc2nnc(N)s2)c([N+](=O)[O-])c1	?	33.6	7.9	?	1.9%	9.0%
COc1ccc(C2=NOC(C(=O)NCc3ccco3)C2)cc1 (stereo not given)	?	71.7	27.1*	nt	53.7%	7.2%
COc1ccc(N(CC(=O)Nc2ccccc2Cl)S(=O)(=O)c2ccc(C)cc2)cc1OC	nt	-4.3	0.8	9.6%	?	nt
O=C(CNC(=O)c1ccc2c(c1)OCCO2)N/N=C/c1ccco1	14.9%	13.2	7.7	-8.8%	87.0%	?
COc1ccc(C)cc1N(C(=O)COc1cccc(F)c1)c1nc2ccccc2s1	-12.9%	12.9	10.7	?	0.738µM*	15.4%
COc1cc2ccccc2cc1C(=O)Nc1ccccc1N1CCCC1	?	nt	nt	?	?	5.0%
COCCN(CCOC)C(=O)CN1C(=O)NC2(CCCc3sccc32)C1=O (stereo not given)	3.3%[46.1 µM]	3.0	-7.0	19.9%	6.1%	-12.4%
COc1ccccc1CNC(=O)c1cc(C2CC2)nc2c1cnn2C(C)C	?	nt	nt	0.738µM*	0.928µM*	-25.1%
CC1=C(C#N)C(c2ccc(O)cc2)C2=C(CCCC2=O)N1 (stereo not given)	12.6%	-18.8	0.4	25.7%	-0.2%	-4.5%[46.1 µM]
O=C(N/N=C/c1ccc([N+](=O)[O-])s1)c1cccnc1	14.6µM*	-7.0	-2.0	2.94µM*	9.28µM*	-54.4%
COc1ccc(-c2ccc(SCC(=O)NCc3ccco3)nn2)cc1OC	-2.0%	4.5	16.2	5.22µM*	13.9%	-8.6%
O=C(c1ccncc1)c1ccc(N2CCN(C3CC(=O)N(Cc4ccccc4)C3=O)CC2)cc1 (stereo not given)	?	-1.4	-4.5	46.6%	?	?
Cc1nn(C)c(C(=O)N/N=C/c2ccccn2)c1[N+](=O)[O-]	nt	-32.6	1.1	7.2%	4.8%	nt
Cc1cc(C(=O)CN2C(=O)NC(c3ccccc3)(c3ccccc3)C2=O)c(C)n1Cc1ccccc1	?	26.2	0.8	8.28µM*	?	?
CCOC(=O)N1CCN(C(=O)CSc2cc(C)nc3c(-c4ccccc4OC)c(C)nn23)CC1	-28.0%	-0.6	-2.0	11.3%	4.65µM*	-7.5%
CCCCNC(=O)NC(C(N)=O)P(=O)(OCC)OCC (stereo not given)	nt	-7.1	-2.1	25.7%	27.4%	nt
C#CCOCCOCCOCCNc1nc(N2CCN(C(=O)CCCCCCCCCCNC(=O)Cn3cc(C[C@@H](C)O)nn3)CC2)nc(N2CCN(C(=O)CCCCCCCCCCNC(=O)[C@H](CCCCN)n3cc(C[C@@H](C)CC)nn3)CC2)n1	nt	nt	nt	0.465µM*	0.329µM*	nt
c1ccc(Nc2nc(NCc3ccco3)c3ccccc3n2)cc1	?	32.9*	15.7*	?	?	12.6µM*
Cc1nc2ccc(NC(=O)c3cccs3)cc2c(=O)n1Cc1ccc(Cl)cc1	?	-2.9	0.3	3.29µM*	?	?
Cc1cccc(N2CCN(C(=O)C3CC(=O)N(C4CCCC4)C3)CC2)c1C (stereo not given)	?	24.6	13.4	?	37.9%	-11.7%
CCCC(=O)c1cc2ccccc2oc1=O	10.1%	9.0	11.9	0.0%	23.7%	8.8%
CSc1nnc(C)c(=O)n1COC(=O)COc1ccc(F)cc1	1.1%[46.1 µM]	21.5	11.5	-18.4%	43.5%	6.0%[46.1 µM]
